According to PubChem BioAssay AID1159580 (chemical genetic matrix, 2015):
Several values for one entry are separate records, joined by “and”; a condition that tells them apart may be missing. Equal entries are not always repeated. In all, about 5,500 compounds went through this assay and about 2,000 (36%) were called active. About 18% were inconclusive and are not listed. No stated cut-off is given here; in the data, active means normalized growth mostly below about 0.91 (no sharp cut-off); inconclusive means no clear call, values can overlap the other calls; inactive means mostly above about 0.92. This is one part of the list.

Experiment: chemical genetic growth profiling, strain panel (AID 1159580);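 further: tested at 20 µM; growth read once vehicle control cultures reached saturation at 30 °C; 1 = growth at the plate median or of vehicle wells; lower values mean less growth of the strain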
Details: S. cerevisiae deletion strains, growth OD

Measured: normalized growth

CCN1CCN(C(=O)NC(C(=O)N[C@@H]2C(=O)N3[C@@H]2SC(C)(C)[C@@H]3C(=O)O)c2ccccc2)C(=O)C1=O (stereo partly specified)
inactive: locus YAL013W, strain DEP1, hits give low values 1.01 | locus YAL021C, strain ccr4, hits give low values 1 | locus YAL026C, strain drs2, hits give low values 0.999 | locus YAL030W, strain snc1, hits give low values 1.01 | locus YBL061C, strain skt5, hits give low values 0.999 | locus YBR009C, strain hhf1, hits give low values 1.02 | locus YBR021W, strain FUR4, hits give low values 1.01 | locus YBR023C, strain chs3, hits give low values 1.01 | locus YBR171W, strain sec66, hits give low values 1 | locus YBR229C, strain ROT2, hits give low values 1.01 | locus YBR231C, strain swc5, hits give low values 0.98 | locus YBR279W, strain paf1, hits give low values 1 | locus YCL011C, strain gbp2, hits give low values 1.02 | locus YCL016C, strain dcc1, hits give low values 1 | locus YCL029C, strain bik1, hits give low values 1.02 | locus YCL061C, strain MRC1, hits give low values 0.995 | locus YCL069W, strain vba3, hits give low values 0.99 | locus YCR088W, strain abp1, hits give low values 1 | locus YDL005C, strain med2, hits give low values 0.988 | locus YDL035C, strain GPR1, hits give low values 0.988 | locus YDL040C, strain nat1, hits give low values 0.989 | locus YDL074C, strain BRE1, hits give low values 0.993 | locus YDL101C, strain DUN1, hits give low values 1.02 | locus YDL134C, strain PPH21, hits give low values 1.01 | locus YDL185W, strain tfp1, hits give low values 1.02 | locus YDL192W, strain arf1, hits give low values 1.01 | locus YDR001C, strain nth1, hits give low values 0.991 | locus YDR069C, strain doa4, hits give low values 0.997 | locus YDR101C, strain arx1, hits give low values 1.01 | locus YDR137W, strain rgp1, hits give low values 0.975 | locus YDR150W, strain NUM1, hits give low values 1.02 | locus YDR159W, strain sac3, hits give low values 1 | locus YDR162C, strain NBP2, hits give low values 0.997 | locus YDR195W, strain ref2 0.959 | locus YDR297W, strain sur2, hits give low values 0.996 | locus YDR318W, strain mcm21, hits give low values 1.02 | locus YDR334W, strain swr1, hits give low values 1 | locus YDR335W, strain msn5, hits give low values 0.999 | locus YDR388W, hits give low values 1.01 | locus YDR392W, strain spt3, hits give low values 1.03 | locus YDR502C, strain sam2, hits give low values 1.01 | locus YEL003W, strain gim4, hits give low values 1.01 | locus YEL037C, strain rad23, hits give low values 0.997 | locus YEL061C, strain CIN8 (second series), hits give low values 1 | locus YEL061C, strain CIN8, hits give low values 1.01 | locus YER015W, strain faa2, hits give low values 0.992 | locus YER016W, strain bim1, hits give low values 1 | locus YER110C, hits give low values 1.02 | locus YER111C, strain swi4, hits give low values 1 | locus YER155C, strain BEM2 (second series), hits give low values 0.993 | locus YER155C, strain BEM2, hits give low values 0.991 | locus YER167W, strain BCK2, hits give low values 1.01 | locus YFR010W, strain ubp6, hits give low values 0.984 | locus YGL078C, strain dbp3, hits give low values 1.01 | locus YGL086W, strain mad1, hits give low values 1.02 | locus YGL167C, strain pmr1, hits give low values 1 | locus YGL173C, strain kem1, hits give low values 0.991 | locus YGL227W, strain vid30, hits give low values 0.989 | locus YGL240W, strain doc1, hits give low values 0.975 | locus YGL248W, strain PDE1, hits give low values 1.01 | locus YGL253W, strain hxk2, hits give low values 0.999 | locus YGR078C, strain PAC10, hits give low values 1.02 | locus YGR135W, strain pre9, hits give low values 1 | locus YGR229C, strain SMI1, hits give low values 1 | locus YGR252W, strain gcn5, hits give low values 1.01 | locus YHR013C, strain ard1, hits give low values 0.975 | locus YHR027C, strain rpn1, hits give low values 0.996 | locus YHR030C, strain SLT2, hits give low values 1.01 and 1 | locus YHR079C, strain IRE1 (second series), hits give low values 1.02 | locus YHR079C, strain IRE1, hits give low values 1.01 | locus YHR094C, strain hxt1, hits give low values 1.01 | locus YHR129C, strain ARP1, hits give low values 1 | locus YHR142W, strain chs7, hits give low values 0.998 | locus YHR200W, strain rpn10, hits give low values 1.01 | locus YIL066C, strain RNR3, hits give low values 1.01 | locus YIL073C, strain SPO22, hits give low values 1.05 | locus YIL125W, strain kgd1, hits give low values 1.01 | locus YIR030C, strain dcg1, hits give low values 1.01 | locus YJL092W, strain hpr5, hits give low values 1 | locus YJL095W, strain BCK1 (second series), hits give low values 1 | locus YJL095W, strain BCK1, hits give low values 1 and 0.999 | locus YJL115W, strain asf1, hits give low values 0.996 | locus YJL129C, strain trk1, hits give low values 0.993 | locus YJL134W, strain LCB3, hits give low values 1.01 | locus YJL154C, strain vps35, hits give low values 1 | locus YJL164C, strain tpk1, hits give low values 0.99 | locus YJL166W, strain qcr8, hits give low values 0.992 | locus YJL168C, strain set2, hits give low values 1.01 | locus YJL187C, strain SWE1 (second series), hits give low values 1.03 | locus YJR043C, strain POL32, hits give low values 0.994 | locus YJR066W, strain TOR1, hits give low values 0.953
